Unmarked numbers belong to inactive results. Inconclusive results are not listed. Where a call stands in place of a potency, no number is given. The source made the active and inactive calls. Unless noted, calls come from the whole dose curve; as a rule, active = well fitted curve in the direction sought with a large enough effect in the repeat runs; inconclusive = weak or mixed curves; inactive = no such curve, though single readings can be large; an effect the other way counts as inactive or inconclusive.
Key:
[1] = molecular target: Acetylcholinesterase (Homo sapiens) (UniProt P22303); test: Acetylcholinesterase (AChE) small molecule antagonists: enzyme-based qHTS assay (AID 1347397; calls by dose curve; note: nearly all actives have a fitted effect of over 55% in size); conditions: Potency: AChE enzyme activity inhibition; outcome: AChE enzyme activity inhibition
Acetylcholinesterase (Homo sapiens), sequence (P22303 whole entry, looked up): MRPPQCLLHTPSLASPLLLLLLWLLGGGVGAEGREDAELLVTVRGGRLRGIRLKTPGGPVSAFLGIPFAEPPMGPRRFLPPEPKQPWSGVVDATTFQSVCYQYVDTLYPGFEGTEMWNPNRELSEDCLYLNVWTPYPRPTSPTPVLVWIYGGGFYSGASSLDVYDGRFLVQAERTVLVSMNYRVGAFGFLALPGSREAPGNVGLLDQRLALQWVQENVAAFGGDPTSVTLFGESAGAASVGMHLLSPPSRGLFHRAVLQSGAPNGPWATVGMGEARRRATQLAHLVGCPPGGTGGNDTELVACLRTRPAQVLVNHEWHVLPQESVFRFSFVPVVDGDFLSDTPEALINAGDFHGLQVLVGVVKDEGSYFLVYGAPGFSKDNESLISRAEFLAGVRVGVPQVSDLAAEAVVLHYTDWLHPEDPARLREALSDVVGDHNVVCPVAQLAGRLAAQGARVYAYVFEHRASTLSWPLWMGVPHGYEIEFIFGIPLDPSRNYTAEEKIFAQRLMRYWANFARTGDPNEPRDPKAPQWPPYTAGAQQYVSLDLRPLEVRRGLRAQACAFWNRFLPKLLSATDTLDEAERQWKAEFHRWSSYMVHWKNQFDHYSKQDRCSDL
Method in brief: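 Compound or DMSO vehicle was pin-transferred onto recombinant human AChE (50 mU/mL as dispensed) and left 30 min at room temperature. Acetylthiocholine with DTNB then started the reaction, read colorimetrically 10 min later.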

[2] = molecular target: Acetylcholinesterase (Homo sapiens) (UniProt P22303); test: Acetylcholinesterase (AChE) small molecule antagonists: fluorescence cell-based qHTS assay (AID 1347398; calls by dose curve; note: nearly all actives have a fitted effect of over 50% in size); conditions: Potency: AChE activity; outcome: AChE activity
Method in brief: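 Using neuroblastoma SH-SY5Y cells as the enzyme source, test chemicals are preincubated 30 min at 37 C; AChE-driven acetylthiocholine cleavage is then quantified by thiocholine-dependent Thiolite Green fluorescence after 40 min at room temperature.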

[3] = molecular target: Acetylcholinesterase (Homo sapiens) (UniProt P22303); test: Acetylcholinesterase (AChE) small molecule antagonists: enzyme-based qHTS assay with human liver microsomes (AID 1347399; calls by dose curve; note: nearly all actives have a fitted effect of over 60% in size); conditions: Potency: qHTS inhibition; outcome: qHTS inhibition
Method in brief: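 Recombinant human AChE (50 mU/mL in the enzyme mix) and human liver microsomes (0.25 mg/mL final) were preincubated with compound and NADPH (0.25 mg/mL final) for 30 min at 37 C. Acetylthiocholine/DTNB was then added; thiocholine was read colorimetrically after 10 min at room temperature.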

[4] = molecular target: Cytochrome P450 2D6 (Homo sapiens) (UniProt P10635); test: Cytochrome P450 Family 2 Subfamily D Member 6 (CYP2D6) small molecule antagonists: luciferase reporter qHTS assay (AID 1671196); note: nearly all actives have a fitted effect of over 50% in size; note: potency is the fitted concentration of half-maximal effect
Cytochrome P450 2D6 (Homo sapiens), sequence (P10635 whole entry, looked up): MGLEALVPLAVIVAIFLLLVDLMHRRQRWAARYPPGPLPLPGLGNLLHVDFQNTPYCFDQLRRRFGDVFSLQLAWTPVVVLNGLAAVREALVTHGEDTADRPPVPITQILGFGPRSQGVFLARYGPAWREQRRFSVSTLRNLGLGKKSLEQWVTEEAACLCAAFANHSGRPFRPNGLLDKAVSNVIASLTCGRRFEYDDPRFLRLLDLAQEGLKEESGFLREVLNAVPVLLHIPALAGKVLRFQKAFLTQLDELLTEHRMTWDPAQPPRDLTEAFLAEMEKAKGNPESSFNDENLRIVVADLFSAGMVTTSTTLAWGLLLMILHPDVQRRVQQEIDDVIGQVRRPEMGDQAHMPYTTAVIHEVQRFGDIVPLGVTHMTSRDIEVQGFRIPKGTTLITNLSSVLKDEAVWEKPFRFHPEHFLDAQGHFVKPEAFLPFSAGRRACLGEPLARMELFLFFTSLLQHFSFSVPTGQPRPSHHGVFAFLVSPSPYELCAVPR
Method in brief: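 Enzyme and proluciferin substrate were first combined with test chemical for 10 min at room temperature. Adding NADPH regeneration solution started a 1 h reaction, stopped with luciferin detection reagent and read by luminescence 20 min later.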

[5] = molecular target: Cytochrome P450 2C19 (Homo sapiens) (UniProt P33261); test: Cytochrome P450 Family 2 Subfamily C Member 19 (CYP2C19) small molecule antagonists: luciferase reporter qHTS assay (AID 1671197); note: nearly all actives have a fitted effect of over 65% in size; note: potency is the fitted concentration of half-maximal effect
Cytochrome P450 2C19 (Homo sapiens), sequence (P33261 whole entry, looked up): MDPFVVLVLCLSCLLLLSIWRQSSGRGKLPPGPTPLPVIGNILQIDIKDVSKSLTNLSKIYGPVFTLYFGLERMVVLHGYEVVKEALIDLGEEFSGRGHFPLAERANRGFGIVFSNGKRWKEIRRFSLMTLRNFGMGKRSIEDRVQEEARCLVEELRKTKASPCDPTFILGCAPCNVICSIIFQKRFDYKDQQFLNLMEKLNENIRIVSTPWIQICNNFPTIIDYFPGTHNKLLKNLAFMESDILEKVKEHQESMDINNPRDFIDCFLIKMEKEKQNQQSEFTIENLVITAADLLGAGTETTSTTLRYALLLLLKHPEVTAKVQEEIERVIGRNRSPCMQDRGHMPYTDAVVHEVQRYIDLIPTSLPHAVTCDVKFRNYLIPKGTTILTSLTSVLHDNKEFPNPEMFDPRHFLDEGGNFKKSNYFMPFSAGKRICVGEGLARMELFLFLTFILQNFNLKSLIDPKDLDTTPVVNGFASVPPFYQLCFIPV
Method in brief: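 Inhibition of CYP2C19 was scored from loss of luminescence in a P450-Glo proluciferin substrate assay, NADPH-started and run 1 h at 37C, with ketoconazole as positive control.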

[6] = molecular target: Cytochrome P450 2C9 (Homo sapiens) (UniProt P11712); test: Cytochrome P450 Family 2 Subfamily C Member 9 (CYP2C9) small molecule antagonists: luciferase reporter qHTS assay (AID 1671198); note: nearly all actives have a fitted effect of over 50% in size; note: potency is the fitted concentration of half-maximal effect
Cytochrome P450 2C9 (Homo sapiens), sequence (P11712 whole entry, looked up): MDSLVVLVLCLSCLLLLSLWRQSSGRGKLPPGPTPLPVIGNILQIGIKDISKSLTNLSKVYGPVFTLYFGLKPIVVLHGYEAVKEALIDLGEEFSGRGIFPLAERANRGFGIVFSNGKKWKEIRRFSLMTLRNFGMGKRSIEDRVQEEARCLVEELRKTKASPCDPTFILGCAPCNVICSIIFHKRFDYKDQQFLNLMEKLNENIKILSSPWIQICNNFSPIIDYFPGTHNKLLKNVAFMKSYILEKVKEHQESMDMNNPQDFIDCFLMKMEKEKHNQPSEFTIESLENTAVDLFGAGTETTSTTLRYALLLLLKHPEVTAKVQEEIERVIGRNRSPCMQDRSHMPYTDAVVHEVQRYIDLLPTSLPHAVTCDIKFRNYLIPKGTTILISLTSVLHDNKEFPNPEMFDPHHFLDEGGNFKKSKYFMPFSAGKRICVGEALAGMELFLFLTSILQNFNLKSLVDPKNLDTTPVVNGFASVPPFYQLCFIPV
Method in brief: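 CYP2C9 activity was measured with a P450-Glo proluciferin substrate. Enzyme–substrate mix was held with compound for 10 min at room temperature, then NADPH regeneration solution was added for 1 h at 37C. Luciferin product was read as luminescence.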

[7] = molecular target: Cytochrome P450 1A2 (Homo sapiens) (UniProt P05177); test: Cytochrome P450 Family 1 Subfamily A Member 2 (CYP1A2) small molecule antagonists: luciferase reporter qHTS assay (AID 1671199); note: nearly all actives have a fitted effect of over 50% in size; note: potency is the fitted concentration of half-maximal effect
Cytochrome P450 1A2 (Homo sapiens), sequence (P05177 whole entry, looked up): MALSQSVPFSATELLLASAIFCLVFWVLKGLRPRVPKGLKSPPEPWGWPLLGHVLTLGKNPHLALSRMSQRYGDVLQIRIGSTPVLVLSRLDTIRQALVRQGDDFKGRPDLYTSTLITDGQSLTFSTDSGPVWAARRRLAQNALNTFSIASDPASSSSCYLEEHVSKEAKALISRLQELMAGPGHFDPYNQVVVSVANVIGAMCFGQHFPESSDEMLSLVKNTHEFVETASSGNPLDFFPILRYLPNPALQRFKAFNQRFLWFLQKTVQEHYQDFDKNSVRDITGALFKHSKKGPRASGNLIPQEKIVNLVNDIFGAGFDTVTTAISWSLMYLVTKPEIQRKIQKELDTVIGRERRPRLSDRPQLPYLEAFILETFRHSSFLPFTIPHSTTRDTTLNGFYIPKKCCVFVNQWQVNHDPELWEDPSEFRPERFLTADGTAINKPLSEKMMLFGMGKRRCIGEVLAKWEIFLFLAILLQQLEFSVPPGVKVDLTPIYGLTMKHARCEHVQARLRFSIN
Method in brief: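 Compounds were incubated with CYP1A2 and a luminogenic proluciferin substrate for 10 min at room temperature before the reaction was started with NADPH regeneration solution. After 1 h, detection reagent was added and light output, proportional to CYP activity, was recorded.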

[8] = molecular target: Voltage-gated inwardly rectifying potassium channel KCNH2 (Homo sapiens) (UniProt Q12809); test: Human Ether-a-go-go-Related Gene (hERG) channel small molecule antagonists: fluorescence cell-based qHTS assay (AID 1671200)
Voltage-gated inwardly rectifying potassium channel KCNH2 (Homo sapiens), sequence (Q12809 whole entry, looked up): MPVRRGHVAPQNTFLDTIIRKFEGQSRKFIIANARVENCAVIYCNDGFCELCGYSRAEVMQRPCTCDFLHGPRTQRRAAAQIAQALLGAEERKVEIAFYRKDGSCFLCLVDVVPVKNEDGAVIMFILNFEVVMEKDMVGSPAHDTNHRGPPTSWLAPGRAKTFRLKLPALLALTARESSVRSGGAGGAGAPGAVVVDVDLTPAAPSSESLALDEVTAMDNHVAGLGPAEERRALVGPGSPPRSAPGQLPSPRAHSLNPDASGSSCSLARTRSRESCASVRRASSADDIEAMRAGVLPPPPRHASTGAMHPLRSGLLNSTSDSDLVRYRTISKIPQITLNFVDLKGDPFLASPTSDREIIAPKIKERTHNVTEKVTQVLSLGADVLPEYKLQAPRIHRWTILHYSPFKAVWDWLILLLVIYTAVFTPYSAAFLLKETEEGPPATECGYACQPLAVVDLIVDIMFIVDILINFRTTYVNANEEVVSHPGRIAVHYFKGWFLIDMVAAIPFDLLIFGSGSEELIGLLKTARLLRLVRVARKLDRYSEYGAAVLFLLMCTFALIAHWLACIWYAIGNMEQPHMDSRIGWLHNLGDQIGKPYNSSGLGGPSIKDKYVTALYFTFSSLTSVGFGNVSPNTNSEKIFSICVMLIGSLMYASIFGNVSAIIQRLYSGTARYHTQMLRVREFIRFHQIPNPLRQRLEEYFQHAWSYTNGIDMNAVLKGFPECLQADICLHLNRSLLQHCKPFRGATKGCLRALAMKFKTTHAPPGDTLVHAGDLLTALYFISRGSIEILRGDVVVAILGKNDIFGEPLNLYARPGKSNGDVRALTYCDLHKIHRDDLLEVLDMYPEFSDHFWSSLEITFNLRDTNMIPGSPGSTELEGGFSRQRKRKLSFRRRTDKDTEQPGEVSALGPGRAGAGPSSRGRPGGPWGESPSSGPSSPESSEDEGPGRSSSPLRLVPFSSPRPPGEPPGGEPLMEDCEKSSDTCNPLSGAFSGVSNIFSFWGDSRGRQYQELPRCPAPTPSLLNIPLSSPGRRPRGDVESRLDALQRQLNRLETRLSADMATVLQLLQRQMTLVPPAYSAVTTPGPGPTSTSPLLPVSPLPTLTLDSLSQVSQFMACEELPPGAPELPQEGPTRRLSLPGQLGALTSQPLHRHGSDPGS
Method in brief: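 First, 1000 cells per well are seeded and cultured overnight at 37 C. Next, FluxOR II dye is loaded for 1 h at room temperature, protected from light. After 10 more minutes, stimulus is added and fluorescence is read.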

[9] = molecular target: Cytochrome P450 3A4 (Homo sapiens) (UniProt P08684); test: Cytochrome P450 Family 3 Subfamily A Member 4 (CYP3A4) small molecule antagonists: luciferase reporter qHTS assay (AID 1671201)
Cytochrome P450 3A4 (Homo sapiens), sequence (P08684 whole entry, looked up): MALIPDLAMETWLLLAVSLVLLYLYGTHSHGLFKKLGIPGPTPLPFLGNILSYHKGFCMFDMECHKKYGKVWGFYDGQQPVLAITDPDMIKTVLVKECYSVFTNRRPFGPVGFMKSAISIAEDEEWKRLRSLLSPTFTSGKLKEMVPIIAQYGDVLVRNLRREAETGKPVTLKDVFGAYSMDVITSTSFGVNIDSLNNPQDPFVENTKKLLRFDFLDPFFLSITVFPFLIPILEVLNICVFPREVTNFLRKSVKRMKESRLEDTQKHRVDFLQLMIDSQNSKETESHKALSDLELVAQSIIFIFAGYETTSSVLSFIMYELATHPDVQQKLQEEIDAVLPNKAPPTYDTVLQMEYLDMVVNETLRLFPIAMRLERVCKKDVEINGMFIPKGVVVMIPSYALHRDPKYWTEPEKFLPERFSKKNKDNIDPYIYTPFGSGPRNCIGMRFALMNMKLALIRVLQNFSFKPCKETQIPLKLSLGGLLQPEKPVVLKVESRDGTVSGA
Method in brief: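 Enzyme and proluciferin substrate are mixed with test chemicals for 10 min, then NADPH regeneration system drives turnover for 1 h at room temperature. A detection reagent halts the reaction; luminescence after 20 min gives relative activity.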

Structure (SMILES)	Potency [1]	Potency [2]	Potency [3]	Potency [4]	Potency [5]	Potency [6]	Potency [7]	Potency [8]	Potency [9]
CCC(C)C(C)(COC(N)=O)COC(N)=O (stereo unspecified)	inactive	inactive	inactive	inactive	inactive	inactive	inactive	inactive	inactive
CN=CNc1ccc(C)cc1C	inactive	inactive	inactive	inactive	inactive	inactive	inactive	inactive	inactive
NC(=O)OCCCc1ccccc1	inactive	inactive	inactive	inactive	inactive	inactive	21.9 µM (active)	inactive	inactive
COc1cc(CCN)cc(OC)c1OC	inactive	inactive	inactive	inactive	inactive	inactive	38.7 µM (active)	inactive	inactive
O=[N+]([O-])CCO	inactive	inactive	inactive	inactive	inactive	inactive	inactive	inactive	inactive
COc1cccc(C=O)c1	inactive	inactive	inactive	inactive	inactive	inactive	39.9 µM (active)	inactive	inactive
CON(C)C(=O)Nc1ccc(Br)c(Cl)c1	inactive	inactive	inactive	inactive	28.3 µM (active)	63.3 µM (active)	1.78 µM (active)	inactive	
BrCC1CO1 (stereo unspecified)	inactive	inactive	inactive	inactive	inactive	inactive	inactive	inactive	inactive
CC1N=C(N)OC1c1ccccc1 (stereo unspecified)	inactive	inactive	inactive	9.81 µM (active)	inactive	inactive	inactive	inactive	inactive
Clc1ccc(C(Cl)(Cl)Cl)cn1	inactive	inactive	inactive	inactive	inactive	inactive	7.96 µM (active)	inactive	
O=C(CCl)NCO	inactive	inactive	inactive	inactive	inactive	inactive	inactive	inactive	inactive
CCOC(=O)CCl	inactive	inactive	inactive	inactive	inactive	inactive	inactive	inactive	inactive

Reference: PubChem BioAssay (Tox21)
